From PubChem BioAssay
Most compounds without a hit are left out; they make up all but 1.1% or so of the library.
RXFP1 antagonist = antagonists of human relaxin receptor RXFP1; Q9HBX9; actives 0.59% (n = 350,000); HEK293-RXFP1, relaxin-stimulated cAMP HTRF, 30 min; stronger effect = lower value; activity change, negative = inhibition, % at 57.5 µM;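 active means activity change of -60% or lower, but not beyond a set lower limit; inconclusive means change between -60% and -40%, or beyond the set limit; inactive means change above -40%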; further: on the % scale 0 is the no-effect control and ±100 the full control effect
Target sequence (Q9HBX9 whole entry, looked up): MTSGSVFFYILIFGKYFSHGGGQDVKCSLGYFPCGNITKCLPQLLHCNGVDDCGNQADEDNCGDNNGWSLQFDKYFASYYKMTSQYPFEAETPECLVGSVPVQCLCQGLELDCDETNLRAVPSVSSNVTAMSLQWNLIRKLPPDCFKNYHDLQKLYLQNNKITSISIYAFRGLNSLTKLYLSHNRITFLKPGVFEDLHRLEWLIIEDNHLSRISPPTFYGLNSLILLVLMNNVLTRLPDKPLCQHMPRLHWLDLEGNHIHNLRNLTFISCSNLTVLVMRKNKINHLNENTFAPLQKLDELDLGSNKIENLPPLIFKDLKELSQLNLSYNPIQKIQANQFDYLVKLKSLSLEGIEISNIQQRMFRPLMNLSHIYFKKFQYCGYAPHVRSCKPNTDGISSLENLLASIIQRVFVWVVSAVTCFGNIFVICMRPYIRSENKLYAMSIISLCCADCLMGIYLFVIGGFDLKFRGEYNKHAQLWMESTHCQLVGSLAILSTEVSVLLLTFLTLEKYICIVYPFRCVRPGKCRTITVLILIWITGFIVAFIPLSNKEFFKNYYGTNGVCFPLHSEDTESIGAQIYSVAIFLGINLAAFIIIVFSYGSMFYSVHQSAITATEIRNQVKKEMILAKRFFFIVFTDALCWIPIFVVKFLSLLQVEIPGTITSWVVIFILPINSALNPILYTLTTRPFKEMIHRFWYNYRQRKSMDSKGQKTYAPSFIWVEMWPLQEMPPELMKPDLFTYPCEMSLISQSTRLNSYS
ASM inhibitor = inhibitors of human secretory acid sphingomyelinase | placental ASM, HMU-PC fluorogenic substrate, 60 min | actives 0.006% (n = 340,000) | P17405 | Potency, µM (highest dose often 57.5 µM), for inactives: at the highest dose activity change, negative = inhibition, actives largely listed as inhibitors | AID 504937; further: potency means the concentration at half of the fitted maximal effect
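Steps: dispense placental human ASM, pin compound, wait 10 min at room temperature, add HMU-PC0 substrate at 9 uM final, incubate 60 min at 37 °C, add stop solution raising pH to 10, read fluorescence.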
gsp antagonist = antagonists of gsp mutant (McCune-Albright syndrome) | actives 0.4% (n = 340,000) | Potency, µM (top dose mostly 76.9 µM), without a hit: at the highest dose activity change, negative = inhibition, most hits filed as inhibitors | AID 624288 | gsp-mutant cells, cAMP HTRF, 30 min; calls by dose curve; cell line not stated here;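 further: intracellular cAMP measured with PDE inhibitor Ro 20-1724 present during compound exposure; potency means the concentration at half of the fitted maximal effect; on the % scale 0 is the no-effect control and ±100 the full control effect; nearly all actives have a fitted effect of over 65% in size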
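HTRF cAMP measurement after 30 min RT detection following 30 min, 37C compound treatment alongside […] (added as 300 uM solution) in G418-selected cells seeded at 2000/well and grown 16–24 h.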
a7 integrin act = activates integrin-mediated alleviation for muscular dystrophy | AID 624291 | actives 0.064% (n = 350,000) | Potency, µM (titrated, usually from 38.3 µM), inactives show top-dose activation, usual class: activators | alpha7betagal myoblasts, beta-gal FDG fluorescence, 48 h;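 further: potency means the concentration at half of the fitted maximal effect; 100% = response of the positive control SU9516; nearly all actives have a fitted effect of over 60% in size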
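alpha7betagal+/- myoblasts (passage 13, 250/well) treated 48 h at 37C with compounds at 1:260 dilution of DMSO stock. Lysed, then beta-galactosidase activity read as FDG fluorescence (ex 480/em 540) after 30 min, with pre-read for autofluorescence.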
gsp ag = agonists of gsp mutant (McCune-Albright syndrome) | actives 0.13% (n = 340,000) | gsp mutant cells, cAMP HTRF, 30 min | Potency, µM (highest dose often 76.9 µM), inactives show at the highest dose activation (cAMP increase), actives largely listed as activators; active means well fitted activation curve with a large enough effect; inconclusive means small, poorly fitted or top-dose-only effect, or another doubt; inactive means no such curve, though single readings can be large or run the other way; cell line not stated here;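 further: phosphodiesterase inhibitor Ro 20-1724 added with compounds to block cAMP breakdown; potency means the concentration at half of the fitted maximal effect; nearly all actives have a fitted effect of over 60% in size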
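Cells stably selected in G418 were plated at 2000/well, grown 16-24 hr, then given compounds in DMSO with the PDE inhibitor […] (300 uM solution added) for 30 min at 37C; cAMP was read by HTRF.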
RXFP1 ag = RXFP1 (human) receptor agonism. Q9HBX9. HEK293T-RXFP1 cAMP TR-FRET, 30 min; response scale: percent of porcine relaxin response, buffer zero. Potency, µM (top dose mostly 57.5 µM), for inactives: top-dose activation, actives largely listed as activators. actives 0.3% (n = 370,000). AID 2676; further: potency means the concentration at half of the fitted maximal effect; on the % scale 0 is the no-effect control and ±100 the full control effect; nearly all actives have a fitted effect of over 60% in size
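HEK293 cells stably expressing RXFP1, treated 30 min at 37C with compounds plus PDE4 inhibitor Ro 20174; cAMP measured by HTRF TR-FRET. Normalized to buffer and 29 nM porcine relaxin; EC50 by Hill fit.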
The depositor's hits bear a star; i = inactive; ? = inconclusive; . = not tested or not shown; [ ] = another dose, or the depositor's remark. Unless noted, the call rests on the fitted dose curve; in most records, active means well fitted curve in the direction sought with a large enough effect; inconclusive means small, poorly fitted or top-dose-only effect, or another doubt; inactive means no such curve, though single readings can be large; an effect the other way counts as inactive or inconclusive.

SMILES | RXFP1 antagonist | ASM inhibitor | gsp antagonist | a7 integrin act | gsp ag | RXFP1 ag
Cc1ccc(C(=O)N(CCCN(C)C)c2nc3ccc(Cl)cc3s2)cc1C | -100.0* | -6.6% | 9.2% | -74.7% | 0.9%[15.4 µM] | 0.1%
O=C(Cc1ccccc1)NNC(=O)c1ccccc1C(=O)O | 6.6 | -3.3% | 11.2µM* | -50.8% | ? | 0.9%
O=C(Nc1ccc(S(=O)(=O)Nc2nccs2)cc1)c1cccc(N2C(=O)c3ccccc3C2=O)c1 | -5.4 | -2.4% | -11.8% | -9.2% | 8.1% | 0.3%
O=C1c2sccc2-c2cccc3cccc1c23 | -1.0 | . | . | -19.3% | -60.1% | .
Cc1[nH]nc(-c2ccc(O)c(C)c2O)c1-c1cnn(-c2ccccc2)c1 | -87.2* | -24.2% | -3.5% | ? | -65.9% | 1.0%
CCN(CC)CCCNC(=O)c1cnc(SC)nc1-c1ccccc1 | -2.4 | . | . | . | . | -2.5%
CN(C)S(=O)(=O)Oc1ccsc1C(=O)Nc1ccccc1Cl | -6.0 | -1.1% | 28.2µM* | 15.7% | -40.9% | -0.9%
Cc1ccc2c(C)ccc(O)c2n1 | -70.4* | 1.3% | 10.2% | -30.2% | -27.2% | 0.2%
O=C(CC(c1ccccc1)c1ccccc1O)NCc1ccccc1Cl (centres undefined) | -15.4 | -0.5% | 35.5µM* | 5.2% | 0.0% | 0.7%
O=C(Nc1ccc(Cl)cc1)C1CCN(c2nc3ccccc3n3cccc23)CC1 | -6.4 | . | . | . | . | 3.3%
Cn1cc(C(=O)C(=O)NC2CCCCC2)c2ccccc21 | 5.1 | -2.2% | 50.1µM* | -4.6% | 26.1% | 5.6%
COc1ccc(/C=C2/SC(=S)N(c3ccc(S(=O)(=O)Nc4nccs4)cc3)C2=O)cc1 | -79.6* | -15.0% | 31.6µM* | -19.4% | 9.3%[15.4 µM] | 0.0%
Cc1ccc(NC(=O)c2ccc(C)c(S(=O)(=O)N3CCCCCC3)c2)cc1 | . | . | . | . | . | -0.5%
Cc1cccc(NC(=O)c2ccc(Cn3nc(N4CCN(c5ccccc5)CC4)ccc3=O)o2)c1C | -9.3 | . | . | . | . | -1.6%
CCOc1cc(/C=N/Nc2cccc(C(=O)O)c2)ccc1OC(=O)c1ccccc1 | -75.0* | -15.9% | -10.0% | 8.3% | 3.2% | 0.8%
COc1ccc(OC)c2c1C(=O)C(Cl)=C(Cl)C2=O | . | -0.3% | 35.5µM* | ? | -68.7% | -2.6%
COc1ccc(Nc2nc(N3CCCC3)c3ccccc3n2)cc1 | . | -5.1% | -9.5% | -42.3% | 7.6% | 0.4%
O=C(Nc1ncccn1)c1ccc([N+](=O)[O-])o1 | 11.7 | i | . | -23.7% | 22.4%[15.4 µM] | 17.8µM*
O=C(NCCc1ccccc1)c1sc2ncccc2c1-n1cccc1 | -22.4 | . | . | . | . | 1.1%
Cc1nnnn1/C(=C\c1ccccc1)C(=O)OCC(=O)Nc1ccc(Cl)cc1F | -63.7* | . | 34.3% | -12.2% | 20.0% | 1.4%
COc1ccc2c(c1)CC(N1CCN(C)CC1)c1cc(OC)ccc1S2 (centres undefined) | -115.0* | -0.4% | 13.6% | -56.0% | -10.9% | .
O=C(O)c1c(O)c(-c2ccccc2)nc2ccccc12 | -16.7 | . | . | . | . | .
COc1ccc(-c2csc(NC(=O)c3ccc(C(C)(C)C)cc3)c2C(=O)O)cc1 | -25.8 | 8.7% | 31.6µM* | 3.2% | -1.4%[15.4 µM] | .
Cc1ccc(NC(=O)COc2ccccc2CNC(C)(C)CC(C)(C)C)cc1 | . | -8.5% | 8.3% | 14.1µM* | 10.9% | -2.1%
NC(=O)Cn1c(=O)n(CCCCCC(=O)NCc2ccccc2)c(=O)c2sccc21 | -3.5 | . | . | . | . | 14.5%
SMILES | RXFP1 antagonist | ASM inhibitor | gsp antagonist | a7 integrin act | gsp ag | RXFP1 ag
Cc1ccc(S(=O)(=O)Nc2ccccc2/C=N/c2nc3ccccc3n2C(C)C)cc1 | -63.7* | -0.1% | -17.2% | -16.3% | -3.1%[15.4 µM] | 0.4%
Cc1[nH]c(=S)[nH]c(=O)c1Cc1c(O)ccc2ccccc12 | -17.2 | 9.3% | 8.2% | 19.0% | -32.6% | .
CCOC(=O)N1CCN(C(=O)c2oc3ccc(S(=O)(=O)N4CC(C)CC(C)C4)cc3c2C)CC1 (centres undefined) | 1.6 | -2.9% | 35.5µM* | -5.7% | 2.6% | 0.2%
Nc1ccc(C(=O)OCC(O)CO)cc1 (centres undefined) | 9.4 | . | . | . | . | .
CSc1ccc2c(c1)C(N1CCN(C)CC1)Cc1ccc(F)cc1S2 (centres undefined) | ? | -4.2% | 3.8% | -62.0% | 23.9% | .
Cc1ccc(C(=O)NCC(=O)OCC(=O)c2ccc(Cl)s2)cc1 | -4.3 | -0.3% | 11.4% | -9.5% | 19.8% | 6.9%
Cc1ccc(NC(=O)c2ccccc2)cc1 | 5.7 | 7.8% | 4.1% | 17.3% | 26.1% | 3.5%
O=C1C(F)=CC(COC(c2ccccc2)(c2ccccc2)c2ccccc2)OC1n1cc(F)c(=O)[nH]c1=O (centres undefined) | -83.7* | ? | 20.7% | -51.5% | -4.2% | .
COCCCn1c(C(=O)NCCC2=CCCCC2)cc2c(=O)n3ccccc3nc21 | 2.3 | i | 7.5% | 24.3% | 7.08µM* | 15.6%
COc1ccc(OC)c(CCNC(=O)c2ccc3c(c2)N(Cc2ccc(F)cc2)CCS3)c1 | 26.4 | 218.7% | ? | ? | 1.1% | 16.5%
Cc1cccc(-n2c(-c3csc(C)c3)n[nH]c2=S)c1 | -66.4* | -3.3% | -33.3% | 23.1% | 8.0% | 4.1%
COCCCn1c(=O)/c(=C\c2cccc(OC)c2OC)s/c1=C(/C#N)C(=O)Nc1ccc(C(=O)O)cc1 | 14.8 | 8.3% | 14.1µM* | -19.3% | 0.0% | 3.8%
O=C(c1ccc(C#Cc2ccccc2)o1)N1CCN(c2ccccn2)CC1 | 13.4 | -9.1% | 35.5µM* | -14.5% | -15.1% | 4.8%
CCOC(=O)Cn1c(=O)oc2cc(S(=O)(=O)N3CCN(c4ccccc4OC)CC3)ccc21 | -64.7* | . | . | . | . | 2.2%
CC(C)N(CCO)C(=O)CCc1nnc(CCCc2ccccc2)o1 | -3.5 | 1.7% | 9.7% | 12.6µM* | -19.5% | -0.8%
Cc1ccccc1-c1noc(N)c1C#N | 4.9 | 1.9% | 14.2% | -41.8% | 26.8% | -0.3%
Cc1ccc(/C=N/NC(=O)c2nnn(-c3nonc3N)c2-c2ccc3c(c2)OCO3)s1 | -19.8 | -3.9% | 39.8µM* | 27.6% | 37.1% | -1.4%
CCOCCn1c(C2CCN(CCc3ccc(C(C)(C)C(=O)O)cc3)CC2)nc2ccccc21 | -2.2 | . | . | . | . | .
CCOc1ccccc1-c1noc(CCCC(=O)Nc2cccc(C(F)(F)F)c2)n1 | . | . | . | . | . | -4.4%
COc1ccc2oc(C(=O)OC(C)C(=O)N3C(C)CCCC3C)c(C)c2c1 (centres undefined) | -29.5 | -3.7% | ? | -26.1% | -11.0% | .
